# HCV inhibitor: blocks hepatitis C virus; Potency, µM (series often up to 41.8 µM), without a hit: top-dose activity change, negative = inhibition, hits mostly inhibitors; Huh7.5.1 HCVcc-Cre infection, luciferase reporter, 44 h; hit rate 3.4% among 340,000; also: potency is read from the fitted curve at half-maximal effect; % is scaled to controls: 0 for no effect and ±100 for the full control effect
#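 Seed cells (1,000/well) for 4 h; treat with compound and infect with HCVcc-Cre, moi about 0.5. Incubate 44 h, then detect luciferase activity.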
# Cycloheximide cs: affects cycloheximide protein synthesis inhibition readout, counter-screen | cell reporter, cycloheximide protein synthesis inhibition counterscreen | max response, % | hit rate 12% among 300,000; in the data active = max response mostly above about 13%, no sharp cut-off; inactive = mostly below about 14%; also: read at 38.3 µM for the half of the compounds with a filed dose; 0% is about no effect
# Pf growth 48h: inhibits P. falciparum growth in the first generation, 48 h; hit rate 5.9% among 310,000; P. falciparum luciferase growth in erythrocytes, 48 h; Potency, µM (top dose mostly 28.7 µM), without a hit: top-dose activity change, negative = inhibition, hits mostly inhibitors; AID 504832; also: potency is read from the fitted curve at half-maximal effect; % is scaled to controls: 0 for no effect and ±100 for the full control effect
#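 Growth was read as firefly luciferase luminescence after a 48 h, 37 C, 5% CO2 exposure of compounds to reporter-bearing P. falciparum cultures (0.1% parasitemia, 2% hematocrit final) in Albumax-supplemented RPMI 1640.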
# Pf growth 96h: P. falciparum growth inhibition at 96 hours | P. falciparum luciferase reporter growth, 96 h | Potency, µM (titrated, usually from 28.7 µM), for inactives: top-dose activity change, negative = inhibition, actives largely listed as inhibitors | hit rate 6.9% among 320,000 | AID 504834; also: potency is read from the fitted curve at half-maximal effect; % is scaled to controls: 0 for no effect and ±100 for the full control effect
#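 96 h incubation, 37 C, 5% CO2, of luciferase-reporter P. falciparum-infected RBCs (2% hematocrit, 0.05% parasitemia final) with test compounds; endpoint luminescence.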
# Shiga toxin inh: blocks Shiga toxin action in Vero cells; AID 2315; Vero cells, Shiga toxin protein synthesis inhibition reporter; hit rate 9.2% among 290,000; inhibition, % at 38.7 µM; in the data active = inhibition mostly above about 28%, no sharp cut-off; inactive = mostly below about 43%; also: 0% is about no effect
# AMA1-RON2 inh: inhibitors of Plasmodium falciparum AMA1-RON2 interaction. hit rate 0.2% among 360,000. AID 720542. AlphaScreen AMA1-biotinylated RON2 peptide binding. Potency, µM (highest dose often 58.2 µM), without a hit: at the top dose activity change, negative = inhibition, usual class: inhibitors;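 also: potency is read from the fitted curve at half-maximal effect; 0% = vehicle wells and -100% = peptide control; nearly all actives have a fitted effect of over 45% in size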
#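 AMA1 (3D7) with his tag at 25 nM final met compounds first, then biotinylated RON2 peptide at 25 nM; detection used donor plus acceptor beads, 10 µg/mL apiece, read by AlphaScreen after 30 min at room temperature.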
# Numbers without * were called inactive; i = inactive; ? = inconclusive; / = not tested or not shown. An excerpt weighted towards active compounds, which were near 21% of everything screened. Unless noted, calls follow the shape of the dose curve; as a rule, active = well fitted curve in the direction sought with a large enough effect; inconclusive = small, poorly fitted or top-dose-only effect, or another doubt; inactive = no such curve, though single readings can be large; an effect the other way counts as inactive or inconclusive.
SMILES,HCV inhibitor,Cycloheximide cs,Pf growth 48h,Pf growth 96h,Shiga toxin inh,AMA1-RON2 inh
Cc1ccsc1/C=N/Nc1ncnc2nc[nH]c12,20%,42*,185%,234%,85*,68%
COc1cc(OC)c2c(-c3ccccc3)cc(=O)oc2c1C(CC(=O)N1CCCC1)c1ccc2c(c1)OCO2 (configuration not stated),?,25,9.3µM*,?,34,-17%
COc1ccc(C(C)=O)cc1CSc1nnc(Nc2ccc(C)cc2)s1,?,7,?,?,-2,-7%
CCOC(=O)N1CCC(N2Cc3cccc(C(=O)NCc4ccccc4OC)c3C2=O)CC1,-11%,1,13µM*,1%,2,0%
O=C(NCCCN1CCOCC1)c1ccc(-n2nc(C(F)(F)F)cc2-c2cccs2)cc1,?,-2,9.3µM*,/,-15,-7%
Cc1c(C(=O)NCc2ccccc2)oc2ccc(S(=O)(=O)N3CCCC3)cc12,3%,1,/,?,4,2%
CN1CCN(C(=O)c2ccc3c(Cl)c4c(nc3c2)CCCC4)CC1,4%,15,-30%,13µM*,28,-5%
c1cn(-c2ccc(-c3ccnc4ncnn34)cc2)cn1,24%,-3,3%,23%,28,3%
CN(C)c1ccc(C(=S)N2CCCCC2)cc1,11%,23*,30%,5%,37*,-5%
CCn1c(SCC(=O)OC(C)C)nnc1-c1ccccc1OC,31%,12,-20%,35%,-14,-3%
CCOC(=O)C1=C(C)NC(=O)CC1c1cc2c(cc1Br)OCO2 (configuration not stated),9%,-3,-22%,68%,-5,0%
CCNC(=O)OCc1cn(-c2ccccc2)nn1,-8%,14,i,48%,30,5%
COc1ccc(C(=O)C2CCCN(C(=O)c3cc(C)nc(C)n3)C2)cc1OC (configuration not stated),10%,24,6%,0%,50*,-15%
COc1ccccc1CC(=O)Nc1ccc2c(c1)OC1(CCCC1)O2,13µM*,/,/,/,/,-21%
O=C(OCC(=O)N1CCCCC1)c1c[nH]c2ccccc12,5%,/,129%,244%,/,-18%
CCNC(=O)C1CCCN(C(=O)c2ccc3c(c2)CCO3)CC1 (configuration not stated),/,/,/,/,/,-7%
CC(=O)c1sc(-c2ccccc2)cc1NS(=O)(=O)c1ccccc1,0%,3,7%,1%,10,-19%
Cc1nnc(SCC(=O)NC(=O)Nc2ccc3c(c2)OCCO3)n1N,5%,39*,16%,-5%,50*,13%
CC(=O)Nc1ccc(S(=O)(=O)NCC2CCC(C(=O)N3CC(C)CC(C)C3)CC2)cc1 (configuration not stated),3%,-2,?,-24%,-12,25%
CC(C)OC(=O)C(C(=O)OC(C)C)=C1SC=CS1,/,/,-3%,-12%,/,/
CC(CC(=O)OCC(=O)Nc1ccc2[nH]c(=O)[nH]c2c1)c1ccccc1 (configuration not stated),4%,/,11%,30%,/,-3%
CN(C)c1ccc(N2C(=NC(=O)COc3ccccc3)SC3CS(=O)(=O)CC32)cc1 (configuration not stated),5%,25*,3%,?,46*,-11%
COc1cccc(C(=O)Nc2ccc(NC(=O)C3CC3)cn2)c1,16%,29*,152%,8.3µM*,70*,-15%
Cc1ccccc1OCC(=O)Nc1ccccc1CO,?,14,49%,-13%,78*,3%
c1ccc2c(c1)ccc1nnc(SCc3ccc4c(c3)OCCO4)n12,-17%,42*,/,-27%,42*,10%
SMILES,HCV inhibitor,Cycloheximide cs,Pf growth 48h,Pf growth 96h,Shiga toxin inh,AMA1-RON2 inh
O=CN(Cc1nc2ccccc2[nH]1)c1ccc(C(=O)O)cc1,6%,/,/,/,/,2%
O=c1cc(CS(=O)(=O)c2ccccc2)nc(-c2ccncc2)[nH]1,11%,-3,12µM*,?,-6,-4%
CC(=O)c1cccc(NC(=O)CN(C)S(=O)(=O)c2ccc3c(c2)CCC(=O)N3)c1,-8%,-4,1%,?,15,-15%
CC(C)(C)c1ccc(OCC(=O)N/N=C/c2cc(Br)ccc2OC(=O)c2ccco2)cc1,?,11,2.1µM*,?,-4,29%
Cc1ccc(OCC(=O)OCCN2C(=O)c3ccccc3C2=O)cc1C,25%,-2,10%,1.9µM*,-2,0%
COC(=O)c1cccc(CC2(C)C(=O)Nc3ccc(OC(F)(F)F)cc32)c1 (configuration not stated),/,/,/,/,/,4%
Cc1cc(C(=O)Nc2ccc(F)cc2C)cs1,-7%,-4,-19%,-21%,31,-5%
O=C1CC(C(=O)Nc2cccc3ccccc23)C2(CCCC2)O1 (configuration not stated),2%,10,22%,1.5µM*,12,-8%
COc1ccc(CCNc2oc(Cc3ccccc3)nc2C#N)cc1OC,10µM*,9,-27%,/,-2,-2%
CC12CCCCC1(O)[N+](=O)C1=C(CCCC1)N2[O-] (configuration not stated),26%,15*,10%,4.1µM*,86,-8%
Cc1cccc(Cn2ncc(Cl)c(Cl)c2=O)c1,3.5µM*,24*,16%,9%,32,3%
Cc1cc(NC(=O)C2CC=CCC2C(=O)O)ccc1NC(=O)c1ccccc1 (configuration not stated),14%,25,?,9.3µM*,25*,-11%
CCc1cc2c(=O)c(-c3cnn(-c4ccccc4)c3)coc2c(CN2CCOCC2)c1O,-24%,17,?,?,11,-5%
COc1cc(CNCc2ccccc2)cc(Cl)c1OC,-6%,3,-2%,-11%,-4,9%
CC(C)c1ccc(NC(=O)Cc2cn(C)c3ccccc23)cc1,-8%,14*,4%,?,21,?
Cc1ccc(CSCCNS(C)(=O)=O)cc1,10%,-1,20%,/,-3,-6%
Cc1cc(NC(=O)CCSc2nc(-c3ccco3)cc(C(F)(F)F)n2)n(-c2ccccc2)n1,?,1,12µM*,-16%,3,1%
O=C(Nc1cccc(S(=O)(=O)N2CCOCC2)c1)c1ccccn1,-16%,11,18%,?,30,47%
CC1(C)O[C@@H]2[C@H](O1)[C@@H](CO)O[C@H]2n1ccc(=O)[nH]c1=O,-9%,/,4%,36%,/,6%

# Assay outcomes as filed in PubChem BioAssay.
